Consider 28 compounds from PubChem BioAssay (Tox21).

A short description of assay [1]: A CellTox Green Cytotoxicity Assay to monitor cytotoxicity in HepG2 cells - 0 hour (AID 1224882). Note: nearly all actives have a fitted effect of over 35% in size. A digest of the protocol:
(§1)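 Real-time, homogeneous cytotoxicity readout: dead-cell DNA staining by CellTox Green in HepG2 monolayers, fluorescence measured at timed intervals up to 40 h of continuous compound exposure.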

Assay [2] can be described thus: A CellTox Green Cytotoxicity Assay to monitor cytotoxicity in HepG2 cells - 32 hour (AID 1224883). Note: nearly all actives have a fitted effect of over 50% in size. Note: potency is the fitted concentration of half-maximal effect. In outline:
as §1

Assay [3] can be described thus: A CellTox Green Cytotoxicity Assay to monitor cytotoxicity in HEK293 cells - 8 hour (AID 1224884). Note: nearly all actives have a fitted effect of over 35% in size. In outline:
(§2)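 Cytotoxicity was tracked continuously in HEK293 cells by a DNA-binding dye excluded from viable cells. Compounds were transferred in DMSO 5 h after seeding; fluorescence was recorded at intervals up to 40 h.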

Assay [4] is described as follows: qHTS RealTime-Glo MT Cell Viability Assay in HepG2 cells - 16 hour (AID 1224885). Note: nearly all actives have a fitted effect of over 50% in size. Note: potency is the fitted concentration of half-maximal effect. In outline: (§3)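 Viability was tracked continuously by NanoLuc luminescence from prosubstrate reduced by living HepG2 cells, at successive time points over 40 h of compound exposure. Cells with reagent were preincubated 5 h at 37 °C before compound addition.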
On the technique in general: In qHTS, concentration-response curves come from the screen itself.

The nature of assay [5]: qHTS RealTime-Glo MT Cell Viability Assay in HEK293 cells - 24 hour (AID 1224886). For activity change, negative = cytotoxicity: top concentration of the series differs between compounds. Note: nearly all actives have a fitted effect of over 50% in size. Note: potency is the fitted concentration of half-maximal effect. A digest of the protocol:
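Viability tracked continuously by luminescence as live cells reduce a prosubstrate for NanoLuc; HEK293 cells preincubated 5 h, compound-treated at 37 C, and read at 0, 8, 16, 24, 32 and 40 h.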

Assay [6] in a line: A CellTox Green Cytotoxicity Assay to monitor cytotoxicity in HEK293 cells - 16 hour (AID 1224888). Note: nearly all actives have a fitted effect of over 35% in size. In outline: as §2
A short description of assay [7]: qHTS RealTime-Glo MT Cell Viability Assay in HepG2 cells - 0 hour (AID 1224889). Note: nearly all actives have a fitted effect of over 50% in size. A digest of the protocol: as §3
Assay [8] can be described thus: A CellTox Green Cytotoxicity Assay to monitor cytotoxicity in HepG2 cells - 8 hour (AID 1224890). Note: nearly all actives have a fitted effect of over 45% in size. In outline: as §1
Assay [9] can be described thus: qHTS assay to identify small molecule antagonists of the estrogen receptor alpha (ER-alpha) signaling pathway using the BG1 cell line in the presence of 0.1 nM 17-beta-estradiol - cell viability counter screen (AID 1259241). Note: nearly all actives have a fitted effect of over 40% in size. A digest of the protocol: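 Estradiol-stimulated (0.1 nM) VM7Luc4E2 cells exposed to compounds 22 hr; viability measured by fluorescence of cleaved CellTiter-Fluor substrate after 30 min.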

The nature of assay [10]: qHTS RealTime-Glo MT Cell Viability Assay in HEK293 cells - 8 hour (AID 1224887). For activity change, negative = cytotoxicity: top concentration of the series differs between compounds. Note: nearly all actives have a fitted effect of over 50% in size. Note: potency is the fitted concentration of half-maximal effect. A digest of the protocol:
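Nonlytic bioluminescent viability monitoring. HEK293 at 600 cells/well with reagent; 5 h settle; compound transfer by pintool; plates held at 37 C and read at set time points.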

Unmarked numbers belong to inactive results. Inconclusive results are not listed. Calls of active or inactive are those of the source. Calls come from the whole dose curve; as a rule, active = well fitted curve in the direction sought with a large enough effect in the repeat runs; inconclusive = weak or mixed curves; inactive = no such curve, though single readings can be large; an effect the other way counts as inactive or inconclusive.
% is set by controls: 0 for no effect and ±100 for the full control effect.

As for `Brc1ccccc1`, the Potency result in assay [1], in assay [2], in [3], in assay [4], in [5] and in assay [6] was “inactive” in each case. For the same compound, the Potency result in assay [7], in [8] and in [9] was “inactive” each time.

Take `CCC(C)(NC(=O)c1cc(Cl)c(C)c(Cl)c1)C(=O)CCl` (configuration not stated): the Potency result in assay [1], in assay [3], in assay [6] and in assay [7] was “inactive” throughout. Also, the Potency in [2] is 49.3 µM (active); in assay [4], 49.3 µM (active); in assay [5], 24.7 µM (active).

Take `CNC(C)Cc1ccccc1OC` (configuration not stated): the Potency entry in assay [1], in assay [2], in assay [3], in assay [4], in [5] and in assay [6] was “inactive” in each case. The Potency result in assay [7] and in assay [9] was “inactive” throughout.

For the compound `NC(=O)C(Cl)(Cl)Cl`, the Potency result in assay [1], in assay [2], in assay [3], in assay [4], in [5] and in [10] was “inactive” each time. For the same compound, the Potency result in assay [7] and in [9] was “inactive” in each case.

For `CCCN(CCCl)c1c([N+](=O)[O-])cc(C(F)(F)F)cc1[N+](=O)[O-]`, the Potency result in [1], in assay [2], in assay [3], in [4], in assay [5] and in assay [7] was “inactive” in each case. Further, in assay [9], the Potency entry was “inactive”. For the same compound, the Potency in [10] is 38.9 µM (active).

With `C#CCOC(C(=O)OCCN(C)C)(c1ccccc1)c1ccccc1`, the Potency entry in [1], in assay [2], in assay [3], in assay [4], in [5] and in assay [6] was “inactive” in each case. Besides, the Potency result in assay [7], in assay [8] and in assay [9] was “inactive” in each case.

With `O=C(O)C(F)(F)C(F)(F)C(F)(F)C(F)(F)C(F)(F)C(F)(F)C(F)(F)C(F)(F)C(F)(F)F`, the Potency entry in [1], in assay [2], in assay [3], in assay [4], in assay [5] and in [6] was “inactive” throughout. Besides, the Potency result in assay [7] and in assay [9] was “inactive” in each case.

For `COP(=S)(OC)Oc1ccc([N+](=O)[O-])cc1Cl`, the Potency entry in assay [1], in [2], in assay [3], in assay [4], in assay [5] and in assay [6] was “inactive” in each case. In addition, the Potency entry in assay [7] and in assay [8] was “inactive” each time.

As for `C/C=C/C=O`, the Potency entry in assay [1], in [2], in assay [3], in [4], in assay [5] and in assay [10] was “inactive” throughout. For the same compound, the Potency entry in assay [7] and in assay [9] was “inactive” in each case.

With `CCCCCCCCCC(=O)O[C@H]1CC[C@H]2[C@@H]3CCC4=CC(=O)CC[C@@H]4[C@H]3CC[C@]12C`, the Potency entry in assay [1], in assay [2], in assay [3], in assay [4], in assay [5] and in assay [10] was “inactive” in each case. Also, the Potency entry in assay [7], in assay [8] and in [9] was “inactive” each time.

In the case of `BrCCCCBr`, the Potency entry in assay [1], in assay [2], in [3], in [4], in assay [5] and in assay [6] was “inactive” in each case. The Potency result in assay [7], in assay [8] and in [9] was “inactive” each time.

Take `C=CCCl`: the Potency result in [1], in assay [2], in assay [3], in [4], in assay [5] and in assay [10] was “inactive” each time. In addition, the Potency result in [7], in assay [8] and in [9] was “inactive” each time.

With `CCCCN=C=O`, the Potency result in [1], in assay [2], in assay [3], in assay [4], in assay [5] and in assay [6] was “inactive” throughout. For the same compound, the Potency result in [7], in [8] and in assay [9] was “inactive” throughout.

Take `Cc1c(F)c(F)c(COC(=O)C2C(/C=C(\Cl)C(F)(F)F)C2(C)C)c(F)c1F` (configuration not stated): the Potency result in assay [1], in [2], in assay [3], in assay [4], in assay [5] and in [6] was “inactive” each time. For the same compound, the Potency result in [7] and in assay [9] was “inactive” throughout.

Regarding `CC(C)(C)C(O)C(Oc1ccc(Cl)cc1)n1cncn1` (configuration not stated), the Potency result in assay [1], in assay [3], in [4], in [6], in assay [7] and in assay [9] was “inactive” each time. In addition, the Potency in assay [2] is 43.6 µM (active); in assay [5] it was 12.3 µM (active).

For `CC(C)N(CCC(C(N)=O)(c1ccccc1)c1ccccn1)C(C)C` (configuration not stated), the Potency result in [1], in assay [2], in [3], in assay [4], in assay [5] and in assay [6] was “inactive” each time. In addition, the Potency entry in assay [7] and in [9] was “inactive” each time.

Take `Cc1ccc(N)cc1C`: the Potency entry in assay [1], in assay [2], in assay [3], in assay [4], in assay [5] and in [6] was “inactive” each time. The Potency result in assay [7], in [8] and in assay [9] was “inactive” each time.

`O=C=Nc1ccc(Cl)cc1`: the Potency result in assay [1], in assay [2], in [3], in assay [4], in assay [5] and in [6] was “inactive” each time. The Potency result in assay [7], in assay [8] and in [9] was “inactive” each time.

On to `C[N+](C)(C)CCCl`, for which the Potency result in assay [1], in assay [2], in [3], in assay [4], in assay [5] and in assay [10] was “inactive” throughout. Moreover, the Potency result in assay [7], in [8] and in [9] was “inactive” each time.

In the case of `COc1cc(Cl)c(OC)cc1Cl`, the Potency result in assay [1], in assay [2], in [3], in assay [4], in [5] and in [6] was “inactive” each time. Further, the Potency entry in assay [7], in assay [8] and in assay [9] was “inactive” each time.

Take `C=CC(=O)OCC(C)C`: the Potency result in [1], in assay [2], in assay [3], in [4], in assay [5] and in [6] was “inactive” in each case. Also, the Potency entry in assay [7], in assay [8] and in assay [9] was “inactive” throughout.

Take `O=C(Nc1ccccc1)Nc1cnns1`: the Potency entry in [1], in assay [2], in [3], in assay [4], in [6] and in assay [7] was “inactive” each time. Further, in assay [8], the Potency result is “inactive”. Also, the Potency in [5] was 24.5 µM (active).

`O=[N+]([O-])c1ccccc1CCl`: the Potency result in assay [1], in assay [2], in assay [3], in [4], in assay [5] and in assay [6] was “inactive” in each case. For the same compound, the Potency entry in assay [7] was “inactive”.

For the compound `CC(=O)CCC(C)=O`, the Potency result in assay [1], in [2], in assay [3], in [4], in assay [5] and in assay [6] was “inactive” in each case. In addition, the Potency result in assay [7], in assay [8] and in [9] was “inactive” each time.

Turning to `COc1cc(CC(C)N)cc2c1OCO2` (configuration not stated), the Potency result in [1], in assay [2], in assay [3], in [4], in [5] and in assay [10] was “inactive” throughout. The Potency entry in assay [7] and in assay [9] was “inactive” in each case.

For `COC(=O)c1cncn1C(C)c1ccccc1` (configuration not stated), the Potency result in assay [1], in assay [2], in [3], in assay [4], in assay [5] and in assay [10] was “inactive” in each case. The Potency result in [7], in assay [8] and in assay [9] was “inactive” throughout.

As for `O=S(=O)(Cl)c1ccccc1`, the Potency result in assay [1], in assay [2], in [3], in assay [4], in [5] and in assay [6] was “inactive” each time. The Potency result in assay [7], in [8] and in assay [9] was “inactive” each time.

For `CO[C@@H]1[C@H](OC(=O)NC(=O)CCl)CC[C@]2(CO2)[C@H]1[C@@]1(C)O[C@@H]1CC=C(C)C`, the cytotoxicity in assay [1] was 1.46% [at 15.8 µM]. The cytotoxicity increase in assay [2] is -1.39% [at 15.8 µM]; in assay [3], -6.32% [at 15.8 µM]; in [8], -1.9% [at 15.8 µM]. In assay [4], the activity change, negative = cytotoxic was 1.78% [at 15.8 µM]. Also, the activity change, negative = cytotoxicity in assay [5] is 14.6% [at 15.8 µM]; in assay [7], 0.756% [at 15.8 µM]; in assay [9] it was -6.95% [at 19 µM]. In [6], the activity change is -10.6% [at 15.8 µM, hits give high values].
